# Measurements: article PMC6792352, “Limited Chemical Structural Diversity Found to Modulate Thyroid Hormone Receptor in the Tox21 Chemical Library” (Environmental Health Perspectives, 2019)
# System: thyroid hormone receptor (endogenous TRα and TRβ)
# Design: species or system GH3-TRE-Luc (rat pituitary); GH3-TRE-Luc luciferase reporter, antagonist mode against 1 nM T3, loss of signal, qHTS
# Settings: read-out: Average AC50 (uM) GH3-TRE-Antag, antagonist mode, 1 nM T3, no GH3 cytotoxicity hit
row,SMILES,AC50 [µM]
1,COC(=O)[C@H]1[C@H]2C[C@@H]3c4[nH]c5cc(OC)ccc5c4CCN3C[C@H]2C[C@@H](OC(=O)/C=C/c2cc(OC)c(OC)c(OC)c2)[C@@H]1OC [Rescinnamine],21
2,CCC(=O)OCC(=O)[C@@]1(OC(=O)CC)[C@@H](C)C[C@H]2[C@@H]3CCC4=CC(=O)C=C[C@]4(C)[C@@]3(F)[C@@H](O)C[C@@]21C [Betamethasone dipropionate],27.9
3,O=c1oc2ccccc2c(O)c1C1CCCc2ccccc21 (stereo not drawn) [Coumatetralyl],> 90
4,Nc1ccc(Oc2ccc(Cl)cc2)cc1 [4-Chloro-4'-aminodiphenyl ether],40.7
5,Cn1cnc2c(F)c(Nc3ccc(Br)cc3Cl)c(C(=O)NOCCO)cc21 [Selumetinib],12.5
6,"O=c1[nH]c(Cl)c(Cl)cc1Cl [3,5,6-Trichloro-2-pyridinol]",76.8
